Results as given in PubChem BioAssay AID463173 (ICCB-Longwood Screening Facility, Harvard Medical School, 2010).
The whole screen tested about 52,000 compounds, of which about 4,300 (8.3%) were called active. For the sample, actives were picked, then their nearest neighbours and some compounds at random. Unmarked numbers belong to inactive results. No stated cut-off is given here; in the data, active means survival mostly below about 52% (no sharp cut-off); inactive means mostly above about 56%.

System: DeltatarO mutant
Assay: S. aureus survival, RN4220 and DeltatarO strains – OD600, teichoic acid synthesis inhibitors, primary screen (AID 463173)
Conditions: S. aureus RN4220 wild type/DeltatarO growth, OD600, 18 h, stronger effect = lower value, screened at 18.75 µg/mL (by protocol)

How did the survival turn out when `Cc1ccccc1C(=O)Nc1sc2c(c1C(=O)N1CCC(C)CC1)CCCC2` was run?
Its survival is 58%.

`COc1ccc(-c2cc(-c3ccccc3)nc(SCC(=O)CC(=O)OC(C)C)c2C#N)cc1` was tested. Which survival did it give?
Its survival is 55%.

Which survival does the source give for `CCOC(=O)c1cnc2ccc(C)cc2c1NCCc1ccc(OC)c(OC)c1` here?
Its survival is 136%.

How did the survival turn out when `CCc1ccc2nc(SCC(=O)N3CC(=O)Nc4ccccc43)c(C#N)cc2c1` was run?
The survival was 107%.

`COC(=O)CN1C(=O)C(C)(C)c2cc(S(=O)(=O)Nc3ccc(C(C)C)cc3)ccc21` was tested. Which survival did it give?
The survival was 79%.

How did the survival turn out when `COc1cc(OC)cc(C(=O)Nc2ccccc2-c2nc3ccccc3s2)c1` was run?
Its survival is 17% (active).

`Cc1ccccc1C(=O)Nc1c(C)nc2ccccn2c1=O` was tested. Which survival did it give?
The survival was 37% (active).

With `CC1CCN(S(=O)(=O)c2nnc(NC(=O)c3cccc(Cl)c3)s2)CC1` as the compound, how does the survival read?
Its survival is 23% (active).

With `CCn1c(=O)cc(OCC(=O)Nc2cc(Cl)c(OC)cc2OC)c2ccccc21` as the compound, how does the survival read?
Its survival is 69%.

For `CCOC(=O)c1ccc(NC(=O)CSc2nc3cc4ccccc4cc3[nH]2)cc1`, which survival is on record?
The survival was 65%.

How did the survival turn out when `COC(=O)c1cc2occc2n1CC(=O)Nc1cccc(SC)c1` was run?
The survival was 102%.

With `Cc1cc(Sc2ccc(Cl)cc2)nc2ccccc12` as the compound, how does the survival read?
The survival was 45%.

How did the survival turn out when `Cc1cccc(-c2nnc(N(C(=O)C3CCC3)C(C)C)s2)c1` was run?
Its survival is 113%.

For `CCOC(=O)c1c(NC(=O)/C=C/c2ccc(OC)cc2)sc2c1CCC(C)C2` (stereo not given), which survival is on record?
The survival was 23% (active).

For `O=C(CNS(=O)(=O)c1cccs1)N1CCN(c2ccccc2F)CC1`, which survival is on record?
The survival was 51%.

Which survival does the source give for `O=C(Nc1ccc2c(c1)N(C1CCCC1)C(=O)c1ccccc1S2)c1ccccc1` here?
Its survival is 60%.

How did the survival turn out when `COc1ccc(S(=O)(=O)c2c(Nc3ccccc3F)sc(C(=O)c3cccc(OC)c3)c2N)cc1` was run?
Its survival is 97%.

For `COc1ccc(N2CCN(c3ncnc4c3nnn4C)CC2)cc1`, which survival is on record?
Its survival is 0% (active).

How did the survival turn out when `Cc1cccc(-c2noc(-c3cc(C(C)C)[nH]n3)n2)c1` was run?
Its survival is 97%.

How did the survival turn out when `COC(=O)c1cc2occc2n1Cc1nc(-c2ccccc2F)oc1C` was run?
Its survival is 102%.

How did the survival turn out when `Cc1ccc(S(=O)(=O)N(CC(=O)Nc2cccnc2)c2cc(Cl)ccc2C)cc1` was run?
Its survival is 78%.

Which survival does the source give for `CC1(C)CC(=O)C=C(NCC2CCNCC2)C1` here?
The survival was 95%.

With `Cn1c(=O)cc(SCC(=O)NCCc2ccc(Cl)cc2)c2cc(Cl)ccc21` as the compound, how does the survival read?
Its survival is 75%.

Which survival does the source give for `COc1ccc2c(Sc3ccccc3)c(C(=O)NCCCN3CCCCC3)[nH]c2c1` here?
Its survival is 54%.

`CC(=O)Nc1ccc(NC(=O)CSc2nc3ccccc3nc2N2CCCCC2)cc1` was tested. Which survival did it give?
Its survival is 57%.

How did the survival turn out when `O=C(NC1CCCCC1)c1cc2c(Cl)nc3ccccc3c2s1` was run?
The survival was 80%.

Which survival does the source give for `CCOC(=O)c1cnc2cc(-c3ccc(OCC)cc3)nn2c1-c1ccccc1` here?
Its survival is 68%.

Which survival does the source give for `CCOc1ccc(C2CC(=O)c3c([nH]c(C(=O)OCCOc4ccccc4)c3C)C2)cc1` (stereo not given) here?
Its survival is 72%.

For `COc1ccc(CCNC(=O)CCn2c(=O)c3ccccc3n(Cc3ccccc3C)c2=O)cc1OC`, which survival is on record?
The survival was 86%.

Which survival does the source give for `COc1ccc(S(=O)(=O)Nc2cc(-c3cn4ccc(C)cc4n3)ccc2C)cc1OC` here?
The survival was 62%.

With `COc1ccc(C(=O)CC2(O)C(=O)N(Cc3ccccc3)c3ccc(Br)cc32)cc1` (stereo not given) as the compound, how does the survival read?
Its survival is 50%.

`CCOC(=O)c1c(NC(=O)c2cc(OC)c(OC)c(OC)c2)sc2c1CCCC2` was tested. Which survival did it give?
Its survival is 81%.

Which survival does the source give for `CC(C)c1ccc(-c2noc(C3CCCN(C(=O)c4ccccc4)C3)n2)cc1` (stereo not given) here?
Its survival is 86%.

With `CCCN(CCC)C(=O)CSc1nnc2cc(C)c3ccccc3n12` as the compound, how does the survival read?
The survival was 76%.

`COc1cccc(Cn2c(=O)n(-c3ccc(Br)cc3F)c(=O)c3sc4ccccc4c32)c1` was tested. Which survival did it give?
The survival was 96%.

With `CN(C)C(=O)c1c(NC(=O)c2ccccc2F)sc2c1CCCC2` as the compound, how does the survival read?
The survival was 76%.

`Cc1ccc(NC(=O)c2nc(S(C)(=O)=O)ncc2N(Cc2cccc(F)c2)Cc2ccco2)cc1C` was tested. Which survival did it give?
The survival was 45%.

How did the survival turn out when `O=S1(=O)c2ccccc2N(Cc2cccc(Cl)c2)c2ccccc21` was run?
Its survival is 0% (active).

For `Cc1ccccc1CN(Cc1ccco1)C(=O)c1cc2ccccc2oc1=O`, which survival is on record?
Its survival is 44% (active).

For `COc1cccc(N2CC(NC(=O)c3ccc4c(c3)OCO4)CC2=O)c1` (stereo not given), which survival is on record?
Its survival is 92%.

With `COc1ccccc1NC(=O)C1=C(C)Nc2sc(C#N)c(N)c2C1c1ccco1` (stereo not given) as the compound, how does the survival read?
The survival was 76%.

`CCc1ccc(OCc2nc(-c3ccc(OC)c(OC)c3)no2)c(Br)c1` was tested. Which survival did it give?
Its survival is 33% (active).

How did the survival turn out when `CCCNc1nc2c(c(=O)n(C)c(=O)n2C)n1CC(O)COc1ccccc1` (stereo not given) was run?
The survival was 62%.

`Cc1cccc(OCc2nc(CC(=O)Nc3ccc(C)cc3C)cs2)c1` was tested. Which survival did it give?
Its survival is 79%.

Which survival does the source give for `Cc1ccc(CNC(=O)CN2C(=O)CC(c3ccc(C)c(C)c3)=Nc3ccccc32)cc1` here?
The survival was 52% (active).

For `Cc1ccc(C(C)C)c(OCCCn2c(=O)oc3ccc(C)cc32)c1`, which survival is on record?
The survival was -5% (active).

How did the survival turn out when `Cc1cccc(C)c1OCCCn1c(CCNC(=O)C2CCCCC2)nc2ccccc21` was run?
Its survival is 1% (active).

Which survival does the source give for `Cc1ccc2c(c1)cc1c(=O)n(CC(=O)N3CCCCC3)nc(C)n12` here?
The survival was 90%.

`CCOc1ccccc1Nc1ncnc2c1cnn2-c1ccc(C)cc1` was tested. Which survival did it give?
Its survival is 87%.

`O=C(NC(=O)c1ccc(F)cc1)Nc1ccc(-c2cc(C(F)(F)F)nn2-c2ccccc2)cc1` was tested. Which survival did it give?
The survival was 61%.

For `COc1cccc(CNC(=O)Cn2c(SCC(=O)Nc3ccc(F)cc3)nc3ccccc32)c1`, which survival is on record?
The survival was 8% (active).

With `Fc1ccccc1Cn1c(-c2ccccc2)nc2ccccc21` as the compound, how does the survival read?
The survival was 1% (active).

Which survival does the source give for `O=C(NCCc1ccc(Cl)cc1)C1CCN(c2ncnc3c2nc2n3CCCCC2)CC1` here?
The survival was 89%.

With `Cc1ccc(C2=NNC(c3cccnc3)=Nc3ccc(F)cc32)o1` as the compound, how does the survival read?
Its survival is 96%.

For `O=C(Nc1cccnc1)c1ccccc1Oc1ccccc1`, which survival is on record?
Its survival is 65% (active).

For `CCOc1ccc(OCC)c(NC(=O)c2nnn(Cc3cc(Br)ccc3OC)c2N)c1`, which survival is on record?
The survival was 61%.

For `CCc1ccc(NC(=O)Cn2c(=O)n(CCCC(=O)NCCc3ccc(OC)c(OC)c3)c(=O)c3ccccc32)cc1`, which survival is on record?
Its survival is 77%.

How did the survival turn out when `CCOC(=O)c1ccc(N2C(=O)c3n[nH]c(C)c3C2c2ccc(CC)cc2)cc1` (stereo not given) was run?
Its survival is 78%.

With `CCCCC(Sc1nc2cc3c(cc2c(=O)n1CCCC(=O)NCc1ccc2c(c1)OCO2)OCO3)C(=O)OCC` (stereo not given) as the compound, how does the survival read?
The survival was 82%.

With `Cc1nc(SCc2cccc(Cl)c2)nc2c1CCCC2` as the compound, how does the survival read?
Its survival is -2% (active).

`CN1C(=O)Cc2cc(S(=O)(=O)CCC(=O)N3CCN(c4cccc(Cl)c4)CC3)ccc21` was tested. Which survival did it give?
Its survival is 62%.

With `COc1ccc(CC(=O)Nc2sc3c(c2C(=O)Nc2cccc(Cl)c2)CCCCC3)cc1` as the compound, how does the survival read?
Its survival is 59%.

With `Cc1cccc(Cn2c(=O)n(CCc3ccccc3)c(=O)c3c(C)c(C)sc32)c1` as the compound, how does the survival read?
Its survival is 111%.

How did the survival turn out when `Fc1ccc(N2CCN(c3ncnc4onc(-c5ccc(Cl)cc5)c34)CC2)cc1` was run?
The survival was 65%.

`COc1ccc(-c2n[nH]c3c2C(c2ccc(O)cc2)N(c2ccc(Br)cc2)C3=O)cc1` (stereo not given) was tested. Which survival did it give?
Its survival is -3% (active).

How did the survival turn out when `COc1ccc(N2CCN(CCCNC(=O)c3cc(Nc4ccc(OC)cc4OC)nc4ccccc34)CC2)cc1` was run?
Its survival is 87%.

`CC(C)c1ccc2c(c1)-c1ccccc1S(=O)(=O)N2CC(=O)N1CCCCC1` was tested. Which survival did it give?
The survival was 85%.

How did the survival turn out when `COc1ccc(Cl)cc1NC(=O)CCS(=O)(=O)c1cccc2nonc12` was run?
The survival was 146%.

How did the survival turn out when `CCOc1ccc(CNCCSc2nnnn2C)cc1OC` was run?
Its survival is 65%.

`Cc1ccc(NC(=O)C2CCN(c3nc4ccccc4nc3C(F)(F)F)CC2)cc1F` was tested. Which survival did it give?
The survival was 46% (active).

Which survival does the source give for `COc1ccccc1CNC(=O)c1cc2c(s1)-c1ccccc1OC2` here?
The survival was 61%.

How did the survival turn out when `CC(C)CCNC(=O)CCC(=O)N1Cc2ccccc2Oc2ncccc21` was run?
Its survival is 55%.

`Cc1cc(OC(C)C(=O)Nc2sc3c(c2C(N)=O)CCCC3)ccc1Cl` (stereo not given) was tested. Which survival did it give?
The survival was 59%.

How did the survival turn out when `Cc1ccc(-c2nn(CCC(=O)Nc3ccc(Cl)c(Cl)c3)c(=O)c3ccccc23)cc1` was run?
Its survival is 53%.

`COc1ccccc1C(=O)Nc1c(C(=O)NC(C)(C)C)oc2ccccc12` was tested. Which survival did it give?
The survival was 99%.

With `Cc1ccccc1Nc1nnc(-c2ccc(C)c(S(=O)(=O)N3CCOCC3)c2)c2ccccc12` as the compound, how does the survival read?
Its survival is 85%.

For `O=C(COC(=O)c1ccco1)Nc1cccc2ccccc12`, which survival is on record?
Its survival is 97%.

How did the survival turn out when `Oc1c(C(c2ccccc2F)N2CCC3(CC2)OCCO3)sc2nc(-c3ccco3)nn12` (stereo not given) was run?
The survival was 102%.

For `Cc1ccc(C)c(NC(c2ccccc2)c2nnc(-c3ccccc3F)o2)c1` (stereo not given), which survival is on record?
Its survival is 4% (active).

`Clc1ccc(OCc2nc(-c3ccc(-n4cccc4)cc3)no2)cc1` was tested. Which survival did it give?
Its survival is 163%.

Which survival does the source give for `Cc1cccc(C)c1NS(=O)(=O)c1ccc2c(c1)[C@H]1C=CC[C@H]1[C@@H](c1ccc(Cl)cc1)N2` here?
The survival was 53%.

`Cc1nc2nc(NC(=O)c3ccc(C(C)(C)C)cc3)[nH]n2c(=O)c1Cl` was tested. Which survival did it give?
Its survival is 98%.

For `Cc1ccc2nc(-c3c[nH]c4ccccc34)c(Nc3ccccc3C)n2c1`, which survival is on record?
Its survival is 96%.

Which survival does the source give for `O=c1c(NCc2cccs2)nccn1-c1ccccc1` here?
Its survival is 68%.

For `Cc1ccc2nc(-c3c[nH]c4ccccc34)c(Nc3ccccc3)n2c1`, which survival is on record?
The survival was 78%.

How did the survival turn out when `O=C(NCCc1ccccc1)c1ccc2c(c1)nc1n2CCOC1` was run?
The survival was 109%.

`O=C(CSc1nccn1Cc1ccc(Cl)cc1)Nc1ccc2c(c1)OCCO2` was tested. Which survival did it give?
The survival was 94%.

How did the survival turn out when `CSc1nnc(COc2ccc(Br)cc2)n1Cc1ccccc1` was run?
The survival was 97%.

Which survival does the source give for `COc1ccccc1NC(=O)c1c(NCc2ccc(OC)c(OC)c2OC)sc2c1CCCC2` here?
The survival was 93%.

Which survival does the source give for `Cc1ccc(CNC(=O)Cn2c3ncccc3c(=O)n2-c2ccccc2)cc1` here?
The survival was 81%.
